Screening results: PubChem BioAssay, National Center for Advancing Translational Sciences (NCATS)
Rab9 prom act: Rab9 promoter activation. Huh7 Rab9 promoter-luciferase reporter, luminescence, 24 h. Potency, µM (doses to about 9.22 µM), for the others: at the highest dose activation, negative = inhibition, hits mostly activators. 2.8% of 320,000 active; note: % of control where 0% means no effect; nearly all actives have a fitted effect of over 60% in size
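Promoter activation is measured as luciferase luminescence in Huh7 cells stably transfected with a Rab9 promoter–luciferase construct, following 24 h compound exposure at 37 °C and 10 min reagent incubation at ambient temperature.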
FLuc counter: counter-screen for miR-21 project: firefly luciferase inhibitors or activators; P08659; purified FLuc, Km substrates, luminescence inhibition; Potency, µM (doses to about 57.5 µM), for inactives: top-dose activity change, negative = inhibition, hits mostly inhibitors; 6.9% of 360,000 active;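 note: plate controls were vehicle for no effect and reference inhibitor for full effect; nearly all actives have a fitted effect of over 55% in size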
Target sequence (P08659 whole entry, looked up): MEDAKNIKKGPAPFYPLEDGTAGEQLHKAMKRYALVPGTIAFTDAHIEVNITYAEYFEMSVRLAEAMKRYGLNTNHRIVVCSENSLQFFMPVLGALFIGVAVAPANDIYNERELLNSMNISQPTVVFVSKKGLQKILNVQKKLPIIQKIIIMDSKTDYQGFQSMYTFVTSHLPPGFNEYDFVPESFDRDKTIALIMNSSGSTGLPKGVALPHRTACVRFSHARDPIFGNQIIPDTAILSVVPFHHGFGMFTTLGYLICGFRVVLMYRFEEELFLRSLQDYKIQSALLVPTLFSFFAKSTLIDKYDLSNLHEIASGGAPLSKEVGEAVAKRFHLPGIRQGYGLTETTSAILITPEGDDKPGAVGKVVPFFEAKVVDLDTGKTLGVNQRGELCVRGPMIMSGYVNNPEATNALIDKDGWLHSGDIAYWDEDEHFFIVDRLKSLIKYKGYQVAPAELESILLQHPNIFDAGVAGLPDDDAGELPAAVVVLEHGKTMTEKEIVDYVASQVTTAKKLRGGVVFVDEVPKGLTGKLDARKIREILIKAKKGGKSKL
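Biochemical qHTS of compounds, final roughly 60 µM downward over six points, against 10 nM purified firefly luciferase using Km concentrations of substrates (10 uM D-luciferin, 10 uM ATP) in Tris acetate pH 7.5 buffer; luminescence output.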
SMN2 splice up: SMN2 splice variant enhancement | 2.8% of 210,000 active | AID 1458 | Potency, µM (doses to about 46.1 µM), for inactives: top-dose activity change, positive = activation, actives largely listed as activators | HEK293 SMN2-luciferase splicing reporter, luminescence, 30-36 h; note: % of control where 0% means no effect; nearly all actives have a fitted effect of over 55% in size
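HEK293 cells carry an SMN2 […]–luciferase reporter in which exon 7 inclusion puts luciferase in frame. Cells were plated 10-12 h before compound addition, then incubated 30-36 h at 37C. ONE-Glo luminescence was read; sodium butyrate at 4.5 mM final served as control.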
NPC1 prom act: activators of NPC1 promoter. Huh7 NPC1 promoter luciferase reporter, 24 h. Potency, µM (series often up to 9.22 µM), for the others: at the highest dose activation, most hits filed as activators. 2.4% of 320,000 active; note: % of control where 0% means no effect; nearly all actives have a fitted effect of over 60% in size
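Compounds in DMSO were transferred onto Huh7 NPC1-luciferase reporter cells pre-incubated 2 h; after 24 h at 37 °C, Amplite reagent was dispensed and luminescence recorded 10 min later.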
Luc counter: Kinase-Glo luciferase inhibition (counter-screen); Q27757; Kinase-Glo luciferase, ATP luminescence, 8 min; Potency, µM (doses to about 38.3 µM), without a hit: at the highest dose activity change, negative = inhibition, usual class: inhibitors; 0.28% of 200,000 active; AID 1379; note: % is set by controls: 0 for no effect and ±100 for the full control effect; nearly all actives have a fitted effect of over 60% in size
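Compounds were added to a substrate mix at pH 7.2 (50 mM imidazole, 10 uM ATP, within the enzyme's linear range), followed by Kinase-Glo detection reagent; luminescence was measured after 8 minutes at ambient temperature.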
Starred values were filed as active, the others as inactive; ? = inconclusive; · = not tested or not shown; [ ] = remark or other dose. Hits are enriched below; roughly 7.3% of the tested compounds scored in any of these assays. Calls come from the whole dose curve; as a rule, active = well fitted curve in the direction sought with a large enough effect; inconclusive = small, poorly fitted or top-dose-only effect, or another doubt; inactive = no such curve, though single readings can be large; an effect the other way counts as inactive or inconclusive. Potency is the fitted concentration of half-maximal effect.

SMILES	Rab9 prom act	FLuc counter	SMN2 splice up	NPC1 prom act	Luc counter
C/C(=N/NS(=O)(=O)c1ccc(Cl)cc1)c1cccc(NC(=O)c2ccncc2)c1	0%	-17%	·	-4%	·
O=C(Nc1ccccn1)c1ccc2c(c1)OCO2	1.3µM*	12µM*	11µM*	3.2µM*	11µM*
Cc1cnc(NC(=O)CSc2nnc(-c3ccccc3)o2)s1	2µM*	-8%	10µM*	3.5µM*	0%
COCCN=C1Sc2nc3ccc(C)cc3cc2CN1Cc1ccco1	22%	11µM*	20%	16%	-2%
COc1cc(OC)cc(-c2nc3ccccc3c(=O)o2)c1	-6%	?	-13%	-3%	-4%
CCn1c(C)nc2cc(C(=O)N=Nc3c(O)[nH]c4c(C)cc(C)cc34)ccc21	-2%	-1%	-41%	-3%	-3%
COCCNC(=O)CCCn1c(SCC(=O)c2ccc(Br)cc2)nc2c(sc3ccccc32)c1=O	·	1%	?	·	·
CCOc1ccccc1NC(=O)c1cc2ccccc2oc1=O	1.1µM*	-17%	·	3.2µM*	·
COc1ccc(C(=O)COC(=O)CCCC(=O)Nc2ccc(C(C)=O)cc2)cc1	·	5.4µM*	9%	·	·
Nc1ncnc2c1ncn2[C@@H]1O[C@H](C(=O)NC2CC2)[C@H](O)[C@H]1O	·	·	14%	·	-2%
CC(C)(C)C(=O)Cn1ncc(N2CCCC2)c(Br)c1=O	4µM*	?	24%	?	4%
CCCOc1ccc(OC(=O)c2ccc(Br)o2)cc1	-3%	9.5µM*	-7%	-4%	-3%
C=CCn1c(COc2ccccc2)nnc1SCC(=O)N/N=C/c1ccc(C)cc1	0%	12µM*	18%	-7%	-4%
CCOC(=O)c1c(C)oc2ncnc(Nc3cc(C)cc(C)c3)c12	·	1%	·	·	·
COc1ccc(S(=O)(=O)NCCc2cn3ccsc3n2)cc1OC	·	-2%	·	·	·
O=C(c1cccc(F)c1)N1CCC2(CC1)CN(c1ccc(-c3ccccc3)cc1)C2	·	·	-73%	·	1%
Cn1cnnc1SCC(=O)Nc1sc2c(c1C#N)CCCCC2	11%	27µM*	-17%	10%	-1%
Cc1cc(OCC(=O)Nc2ccc(C(=O)OC3CCCCC3)cc2)cc(C)c1Cl	·	-5%	1%	·	·
CCC(C(=O)Nc1cccc(Cl)c1C)n1nc(C)c2sc3ccccc3c2c1=O (stereo unspecified)	·	11µM*	·	·	·
CCCn1c(=S)[nH]c2ccccc2c1=O	-10%	13µM*	2%	-9%	-2%
Cc1cc(N/N=C/c2ccc(O)cc2O)nc(-c2ccccc2O)n1	0%	2.7µM*	-26%	5%	-2%
CC(C)c1ccc(NCCC(=O)c2cccs2)cc1	?	12µM*	18%	?	-3%
Cc1ccn2c(Nc3ccc4c(c3)OCO4)c(-c3ccco3)nc2c1	·	6µM*	15%	·	·
Cc1cccc(NS(=O)(=O)c2ccc(C)c(C(=O)OCC(=O)Nc3cc(C)on3)c2)c1	0%	3%	20µM*	0%	-7%
Cc1ccc(S(=O)Cc2ccc(C(=O)NCc3ccc(OC(C)C)cc3)o2)cc1 (stereo unspecified)	·	-10%	·	·	·
SMILES	Rab9 prom act	FLuc counter	SMN2 splice up	NPC1 prom act	Luc counter
COc1ccc(-c2cn3cc([N+](=O)[O-])ccc3n2)cc1OC	?	15µM*	?	26%	-9%
C=CCn1c(/N=C/c2ccc(OC)cc2)nc2ccccc21	-2%	0.43µM*	·	-5%	·
COc1ccc(-n2c(=O)c3sc4ccccc4c3n(CC(=O)N3CCCC3)c2=O)cc1	·	-2%	2%	·	·
Brc1ccc(-c2nc(N/N=C/c3cccnc3)c3ccccc3n2)cc1	2.5µM*	0.21µM*	13µM*	2.8µM*	7.1µM*
Cc1csc(NC(=O)c2cc(C)on2)n1	2.2µM*	11µM*	·	2.2µM*	·
Cc1nn(-c2ccccc2)c(N)c1N=Nc1ccc(Cl)cc1	2µM*	8.5µM*	22µM*	2.5µM*	3%
Cc1cc(C(F)(F)F)c2c(N)c(C(=O)Nc3c(Cl)cccc3Cl)sc2n1	·	-1%	·	·	·
Cc1nn2c3c(cnc2c1-c1ccccc1)C(=O)CCC3	?	15µM*	-1%	?	-6%
Cc1cccc(NC(=O)c2cc(NC(=O)C3CCCCC3C(=O)O)ccc2N2CCOCC2)c1 (stereo unspecified)	23%	21µM*	·	16%	·
Cc1ccc(-n2ncc(C(=O)NCCN3CCCC3)c2C2CCN(C(=O)OC(C)(C)C)CC2)cc1C	·	-1%	·	·	·
COc1ccc(N(C(=O)c2ccc(OC)c(OC)c2)S(=O)(=O)c2ccc(Cl)cc2)cc1	·	-4%	-8%	·	·
CCS(=O)(=O)N1CC(=O)N(c2cccc(C)c2C)C(C)(C(=O)NC2CCCCCC2)C1 (stereo unspecified)	·	-2%	·	·	·
Nc1ccc(N=Nc2c(S(=O)(=O)O)cc3ccccc3c2S(=O)(=O)O)cc1	·	·	1%[9.22 µM]	·	-6%[7.66 µM]
FC(F)Sc1ccc(NC(=S)NC2CCCC2)cc1	3.2µM*	13µM*	?	27%	-2%
CCCCc1nc2cc(C(=O)NC(C)c3cnn(C)c3)ccc2o1 (stereo unspecified)	4µM*	?	·	?	·
Nc1cc(=O)[nH]c(SCC(=O)Nc2nc3ccc([N+](=O)[O-])cc3s2)n1	-1%	?	6%	-3%	0%
COc1ccc(C2c3cccn3CCN2S(=O)(=O)c2ccccc2[N+](=O)[O-])cc1OC (stereo unspecified)	·	5%	·	·	·
O=C(Nc1nnc2n1CCS2)c1ccccc1	·	1%	·	·	·
CCn1cc(Cl)c(C(=O)Nc2cccc(CN3CCOCC3)c2)n1	19%	-1%	·	24%	·
CC(C)CN1C(=O)c2ccc(NC(=O)c3ccccc3F)cc2C1=O	?	12µM*	11%	29%	-4%
CCc1cc(C(=O)NNC(=S)NCc2ccccc2)cs1	0%	-13%	-15%	-3%	-4%
CC(=O)Nc1ccc2nc(NC(=O)COc3ccc([N+](=O)[O-])cc3)sc2c1	-3%	3%	·	1%	-6%
CCCCOc1ncnc2c1[nH]c1ccc(OC)cc12	1.4µM*	1.7µM*	?	0.56µM*	-4%
COCCn1c(CNC(=O)c2cccc(C)c2)nc2cccnc21	·	0%	·	·	·
CCN(CC)CCn1c2ccccc2c2nc3ccccc3nc21	?	21µM*	·	?	·
SMILES	Rab9 prom act	FLuc counter	SMN2 splice up	NPC1 prom act	Luc counter
OCCN(CO)CO	·	·	-2%[9.22 µM]	·	-4%[7.66 µM]
COc1cccc(C(=O)Nc2ccccc2C(=O)OCc2cc(=O)n3nc(C4CC4)sc3n2)c1	·	-1%	·	·	·
Cc1cc(N=Nc2ccc(Cl)cc2)cc(CN2CCCC2)c1O	22%	?	·	0%	·
O=C(N/N=C/c1cccc(F)c1)c1c(O)c2c([nH]c1=O)CCCC2	2µM*	?	13µM*	1.6µM*	-5%
COc1ccc(-c2nc(Cn3c(SCc4cccc(F)c4)nc4ccncc43)c(C)o2)cc1OC	-6%	?	-7%	4%	-2%
CCc1ccccc1Nc1cc(C(=O)NCc2ccc(C)cc2)c2ccccc2n1	·	-3%	-7%	·	·
CC(NC(=O)c1ccc(F)cc1)c1nc2ccccc2[nH]1 (stereo unspecified)	·	1%	-1%	·	·
Cc1cc(C(=O)COC(=O)C2=COCCO2)c(C)n1-c1cccc(F)c1	0.56µM*	1.9µM*	·	1.4µM*	·
CCn1c(=O)c2sccc2n2c(CCC(=O)Nc3ccc(OC)cc3OC)nnc12	·	-1%	1%	·	·
